Bioassay records (PubChem)
CRFBP-R2 block: CRF-BP/CRF-R2 complex antagonism; inhibition, % at 11.8 µM; HEK293 CRF-R2/CRF-BP, CRF-induced calcium fluorescence; AID 588475; 350,000 tested, 0.59% active;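 active = inhibition of the ligand-induced calcium signal above about 50% at the single tested concentration, limit read from the data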
RTF Ca sens act: cardiac RTF calcium sensitization; P19429+P45379; IANBD-labeled TnC RTF fluorescence at EC20 calcium; 0% EC20 calcium, 100% full calcium; activation, % at 7.2 µM; 340,000 tested, 0.24% active; AID 493008;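 active = activation above the mean over all tested compounds plus 3 SD, cut at about 30% in these data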;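 note: rise in fluorescence read as greater calcium sensitivity of cardiac thin filaments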
Cardiac RTF inh: cardiac RTF calcium desensitization; 340,000 tested, 0.12% active; inhibition, % at 7.15 µM; AID 493244; P19429+P45379; IANBD-labeled cardiac RTF, Ca2+ fluorescence;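 active = inhibition above the mean inhibition of all tested compounds plus 3 SD, cut at about 17% in these data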;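 note: assay run at fixed EC70 calcium of 1.6 mM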
CRFR2-BP ag: agonists of human CRF-binding protein/CRF-R2 receptor complex | 350,000 tested, 0.46% active | AID 588473 | HEK293 CRF-R2/CRF-BP, calcium dye fluorescence (FLIPR); percent of saturating CRF peptide response | activation, % at 13.2 µM;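 active = activation of at least 50%, plus an integration ratio under a set limit after plate pattern correction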
A number is an active result; 0 = inactive; - = no result given; + = active, no number. The list is not random: actives were taken first. Their share in the collection is about 1.3%.

SMILES	CRFBP-R2 block	RTF Ca sens act	Cardiac RTF inh	CRFR2-BP ag
N=C1/C(=C\c2coc3ccc(O)cc3c2=O)C(=O)N=C2SC=CN12	0	152	0	152
Cn1c(O)c(N=NC(=O)C2COc3ccccc3O2)c2ccccc21 (stereo not given)	0	0	0	0
O=C(c1nc2n(n1)C(c1ccc(Cl)cc1)C=C(c1ccccc1)N2)N1CCOCC1 (stereo not given)	0	0	0	97
CN(C)c1ccc(/C=C(\C#N)C(=O)Nc2nc3c(s2)CCN(Cc2ccccc2)C3)cc1	0	83.1	0	345.2
O=C(OCCN1C(=O)c2ccccc2C1=O)c1cc(S(=O)(=O)N2CCOCC2)ccc1Cl	0	0	0	0
Clc1ccc2nc3c4ccccc4cnn3c2c1	0	0	0	0
Cc1cccn2c(=O)c3cc(C(=O)NCc4ccco4)c(=N)n(C4CCCCC4)c3nc12	54	0	0	0
Cc1nn(C)c(Oc2ccc(Cl)cc2)c1C(=O)O	61	0	0	0
C[C@H](CO)N1C[C@H](C)[C@@H](CN(C)C(=O)c2ccc3ccn(C)c3c2)OCc2cn(nn2)CCCC1=O	63	-	-	0
CCCCN(C(=O)c1cccc(-n2cnnn2)c1)c1c(N)n(CCCC)c(=O)[nH]c1=O	0	-	-	0
CCOC1OC(=O)C(Cl)=C1Nc1cc(C)ccc1C (stereo not given)	0	0	0	0
COCCN1C(=O)/C(=C/c2ccc(N3CCCC3)cc2)SC1=S	0	80	0	265
OC(CN1C2=NCCCN2c2ccccc21)c1ccc2c(c1)OCO2 (stereo not given)	0	0	0	0
Cc1noc(/C=C/c2ccc(-c3ccccc3Cl)o2)c1[N+](=O)[O-]	0	0	0	205
CCc1cccc(CC)c1N1C(=O)C2=C(SCCCS2)C1=O	0	-	-	137.2
COc1ccccc1C(=O)NN(C)C1=NS(=O)(=O)c2ccccc21	0	60	0	0
COCCn1c(-c2ccsc2)nc2c1c(=O)[nH]c(=O)n2CC(C)C	51	0	0	0
CCCCN1C(=O)/C(=C/C=C2/CC(C)(C)CN2C)SC1=S	0	396.2	0	195.6
CN1Cc2c(N3CCOCC3)nc(SCc3ccccc3)c(C#N)c2CC1(C)C	0	0	0	64
COc1cccc(CNC(=O)CSc2nc(=O)n(Cc3ccncc3)c3c2CCC3)c1	0	0	0	0
O=C1Nc2ccccc2N(O)N1c1cc(-c2ccccc2Cl)no1	0	0	0	0
CSCC[C@H](NC(=O)c1cccc(S(=O)(=O)N2CCN(C)CC2)c1)c1nc2ccccc2[nH]1	0	0	0	71.4
O=C(Nc1nc2n(n1)C(c1ccccc1)C=C(c1ccccc1)N2)c1ccco1 (stereo not given)	0	0	0	0
Cc1c(OCC(=O)NCCN2CCOCC2)ccc2c3c(c(=O)oc12)CCC3	115	0	0	0
Cc1cc(C)n2nc3nc4c(cc3c2n1)CCCC4	0	31.4	0	0
SMILES	CRFBP-R2 block	RTF Ca sens act	Cardiac RTF inh	CRFR2-BP ag
CC(C)c1nnc2c(N(C)S(=O)(=O)c3ccccc3)nc3ccccc3n12	0	0	0	0
c1ccc(Oc2cccc(OCCCCSc3ncccn3)c2)cc1	0	0	0	50.5
O=C(NNS(=O)(=O)c1ccc(F)cc1)C1CC(c2cccnc2)=NO1 (stereo not given)	0	0	0	0
Cc1nn(C)cc1CN(C)C(=O)c1ccc(OC2CCN(Cc3ccccn3)CC2)cc1	56.7	0	0	0
CNC(=O)NC(=O)C(OC(=O)Cc1cccc(C(F)(F)F)c1)c1ccccc1 (stereo not given)	0	0	0	0
O=C1CCc2nc3ccccc3c(=O)n2N1	80	0	0	0
N#CC(C#N)=C1C=C2C=C(N3CCOCC3)CCC2CC1 (stereo not given)	0	+	0	248
CCOc1ccc(N(C(C)C(=O)Nc2ccc(OC)cc2)S(C)(=O)=O)cc1 (stereo not given)	0	0	0	0
c1ccc(CNC2CC3CCC2C3)cc1 (stereo not given)	0	0	0	0
CN(C)c1ccc(/C=C(/C(=O)c2ccc(Cl)cc2Cl)n2cncn2)cc1	0	0	0	70.8
Cc1ccc(Cl)c(NC(=O)CN2CCNC(=O)C2)c1Cl	0	0	0	0
